Assay results from PubChem BioAssay AID1069 (NMMLSC, 2008).
Active and inactive are the calls of the source.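 How the source made its calls: active means high combined rank on largest and smallest cell-count-weighted shift across three tests, rank score above 45, floors 50 and 25 (some results past the limit were not filed as active); inactive means the rest.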

Test: LNCaP granularity increase inducers, single-point recheck – cell-based, side scatter shift, flow cytometry, confirmation (AID 1069);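 further: LNCaP human prostate cancer cells in low-serum medium with charcoal-stripped FBS; percent of cells with raised granularity gated so DMSO controls show 10%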
Settings: LNCaP differentiation, 4 d, stronger effect = higher value

SMILES	side scatter shift (at 100 µM)	side scatter shift (side scatter shift, at 10 µM)
CCN(CC)CCCNc1oc(-c2cccc(Cl)c2)nc1C#N	21.9% (inactive)	32.5%
CCOC(=O)N1CCC(NC(=O)C2CCCN(Cc3nc(-c4cccc(Cl)c4)oc3C)C2)CC1 (stereo unspecified)	21.2% (inactive)	5.35%
Cc1cccc(-c2nc(CN3CCCC(C(=O)NC4CCCCC4)C3)c(C)o2)c1 (stereo unspecified)	21.4% (inactive)	7.35%
CCc1ccc(-c2nc(CN3CCC(C(=O)N4CCN(c5ccccn5)CC4)CC3)c(C)o2)cc1	30% (inactive)	32.4%
CCc1ccc(CNC(=O)CN2C(=O)COc3ccccc32)cc1	9% (inactive)	5.7%
COc1ccc(/C=N/c2nc3ccccc3n2C)cc1OC	10% (inactive)	6.6%
CCN1C(=O)OC2(CCCCC2)C1(C)O (stereo unspecified)	10.4% (inactive)	12.7%
CCN(CC)CCCNC(=O)c1cc(-c2cccc(Cl)c2)on1	4.1% (inactive)	4.25%
Cc1ccccc1-c1nc(CN2CCCC(C(=O)NCCCN3CCOCC3)C2)c(C)o1 (stereo unspecified)	72.4% (active)	12.8%
COCCNC(=O)CC(NS(=O)(=O)c1ccc(NC(C)=O)cc1)C(C)C (stereo unspecified)	6.3% (inactive)	9.45%
CCOC(=O)N1CCN(S(=O)(=O)c2ccc(C(=O)Nc3nc4ccccc4s3)cc2)CC1	11.7% (inactive)	5.15%
CCN(CC)CC(=O)Nc1ccc(-c2nc3cc(NC(=O)CN(CC)CC)ccc3o2)cc1	0% (active)	42%
CCOC(=O)c1c(C)[nH]c(C(=O)COC(=O)C2CC2C)c1C (stereo unspecified)	24.3% (active)	44.6%
